In PubChem BioAssay (EPA / NIEHS) one finds outcome and AC50 data, which are given here for three compounds.

Results filed as inconclusive are left out. Active and inactive are the calls of the source. How the source made its calls, unless noted: active means hit-call score of the fitted dose curve at least 0.9, where 1 is the maximum; inactive means score below 0.9.

Read-out in assay [1]: solute carrier (SLCO1B1), SLCO1B1 (gene 10599)
Kind of assay: LTEA_HepaRG_SLCO1B1: Life Technologies and Expression Analysis (LTEA) Assay for solute carrier (SLCO1B1) using HepaRG (AID 2283530). To be noted: mRNA level, 48 h; actives raise or lower the signal. The method, boiled down:
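HepaRG, serum-free induction medium, 48 h dosing, 8-pt half-log from 100 uM, 0.5% DMSO vehicle, duplicates. Readout: SLCO1B1 mRNA, qRT-PCR, ACTB/GAPDH/POLR2A normalization; up or down fit vs DMSO.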

Read-out in assay [2]: sulfotransferase 2A1 (SULT2A1), SULT2A1 (gene 6822)
Kind of assay: LTEA_HepaRG_SULT2A1: Life Technologies and Expression Analysis (LTEA) Assay for sulfotransferase 2A1 (SULT2A1) using HepaRG (AID 2283531). The conditions noted are these: mRNA level, 48 h; actives raise or lower the signal. An outline of the steps: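 Transcript levels of SULT2A1, quantified by qRT-PCR and normalized to three housekeeping genes, serve as the readout. Human HepaRG cultures receive test chemicals for 48 h at up to 100 uM in half-log steps, with 0.5% DMSO vehicle.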

Read-out in assay [3]: Transforming Growth Factor (TGFA), TGFA (gene 7039)
Kind of assay: LTEA_HepaRG_TGFA: Life Technologies and Expression Analysis (LTEA) Assay for Transforming Growth Factor (TGFA) using HepaRG (AID 2283532). To be noted: mRNA level, 48 h; actives raise or lower the signal. An outline of the steps:
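Differentiated HepaRG cells exposed 48 hours in serum-free induction medium, 0.5% DMSO vehicle, 8-point half-log series from 100 uM, in duplicate. TGFA mRNA by TaqMan qRT-PCR, normalised to ACTB, GAPDH, POLR2A; bidirectional fit versus DMSO.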

Read-out in assay [4]: Transforming Growth Factor (TGFB1), TGFB1 (gene 7040)
Kind of assay: LTEA_HepaRG_TGFB1: Life Technologies and Expression Analysis (LTEA) Assay for Transforming Growth Factor (TGFB1) Transporter using HepaRG (AID 2283533). The conditions noted are these: mRNA level, 48 h; actives raise or lower the signal. An outline of the steps: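 HepaRG, 48 h post-plating, switched to serum-free induction medium; chemicals 100 uM top, half-log, 8 pts, 0.5% DMSO, dup; 48 h exposure; RNA → Fluidigm TaqMan qRT-PCR; norm ACTB/GAPDH/POLR2A; bidirectional fit vs DMSO.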

Read-out in a further assay: TIMP1, TIMP1 (gene 7076)
Kind of assay: LTEA_HepaRG_TIMP1: Life Technologies and Expression Analysis (LTEA) Assay for TIMP1 using HepaRG (AID 2283534). The conditions noted are these: mRNA level, 48 h; actives raise or lower the signal. The method, boiled down: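 Readout is TIMP1 mRNA level measured by qRT-PCR and normalized to three housekeeping genes. Human HepaRG cells were treated for 48 h in duplicate at eight concentrations up to 100 uM (0.5% DMSO); gain or loss fitted against DMSO.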

Read-out in assay [5]: Tumor necrosis factor receptor 1 (TNFRSF1A), TNFRSF1A (gene 7132)
Kind of assay: LTEA_HepaRG_TNFRSF1A: Life Technologies and Expression Analysis (LTEA) Assay for Tumor necrosis factor receptor 1 (TNFRSF1A) using HepaRG (AID 2283535). To be noted: mRNA level, 48 h; actives raise or lower the signal. An outline of the steps: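 Read-out is TNFRSF1A transcript level by TaqMan qRT-PCR, normalized to three housekeeping genes, scored as gain or loss of signal versus 0.5% DMSO. Human HepaRG cells received test chemicals for 48 h at up to 100 uM (half-log series).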

Read-out in assay [6]: Thyroid Hormone Responsive (THRSP), THRSP (gene 7069)
Kind of assay: LTEA_HepaRG_THRSP: Life Technologies and Expression Analysis (LTEA) Assay for Thyroid Hormone Responsive (THRSP) using HepaRG (AID 2283536). To be noted: mRNA level, 48 h; actives raise or lower the signal. The method, boiled down: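 Differentiated HepaRG cells treated 48 h in serum-free induction medium with 8 half-log concentrations up to 100 uM (0.5% DMSO), duplicates. THRSP mRNA by TaqMan qRT-PCR normalised to ACTB, GAPDH, POLR2A; bidirectional fit versus DMSO.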

Read-out in assay [7]: Cellular tumor antigen p53 (Homo sapiens) (UniProt P04637)
Kind of assay: LTEA_HepaRG_TP53: Life Technologies and Expression Analysis (LTEA) Assay for Tumor Protein P53 (TP53) using HepaRG (AID 2283537). To be noted: mRNA level, 48 h; actives raise or lower the signal. An outline of the steps: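 Gain or loss of TP53 mRNA signal is scored relative to 0.5% DMSO after 48 h chemical treatment of HepaRG liver cells, tested in duplicate at eight half-log concentrations up to 100 uM.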

Read-out in assay [8]: UDP glucuronosyltransferase (UGT1A1), UGT1A1 (gene 54658)
Kind of assay: LTEA_HepaRG_UGT1A1: Life Technologies and Expression Analysis (LTEA) Assay for UDP glucuronosyltransferase (UGT1A1) using HepaRG (AID 2283538). To be noted: mRNA level, 48 h; actives raise or lower the signal. The method, boiled down: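 Differentiated human HepaRG cells in serum-free induction medium were exposed in duplicate for 48 h to eight half-log concentrations up to 100 uM in 0.5% DMSO. UGT1A1 mRNA was quantified by TaqMan qRT-PCR, normalized to ACTB, GAPDH and POLR2A, and fitted bidirectionally against DMSO.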

Read-out in assay [9]: UDP glucuronosyltransferase (UGT1A6), UGT1A6 (gene 54578)
Kind of assay: LTEA_HepaRG_UGT1A6: Life Technologies and Expression Analysis (LTEA) Assay for UDP glucuronosyltransferase (UGT1A6) using HepaRG (AID 2283539). The conditions noted are these: mRNA level, 48 h; actives raise or lower the signal. An outline of the steps:
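HepaRG, 48 h post-plating switch to serum-free induction medium; chemical 48 h, 100 uM top, half-log x8, duplicate, 0.5% DMSO. Phenobarbital 1mM induction control. UGT1A6 mRNA by TaqMan qRT-PCR; gain/loss fit vs DMSO.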

Read-out in assay [10]: X-box binding protein 1 (XBP1), XBP1 (gene 7494)
Kind of assay: LTEA_HepaRG_XBP1: Life Technologies and Expression Analysis (LTEA) Assay for X-box binding protein 1 (XBP1) using HepaRG (AID 2283540). To be noted: mRNA level, 48 h; actives raise or lower the signal. An outline of the steps:
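Transcript levels of XBP1, measured by qRT-PCR and normalised to three housekeeping genes, were fitted bidirectionally relative to 0.5% DMSO controls. Human HepaRG cells received eight-point half-log dilutions from 100 uM for 48 h.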

Assay [11] in a line: LTEA_HepaRG_LDH_cytotoxicity: Cytotoxicity Assessment in the Life Technologies and Expression Analysis (LTEA) Assay (AID 2283563; active means hit-call score of the fitted dose curve at least 0.9, where 1 is the maximum). An outline of the steps:
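Cells were thawed and plated for 48 h. Medium was then replaced with serum-free induction medium. Chemicals (8 half-log points, maximum 100 uM, 0.5% DMSO) were added in duplicate for 48 h, after which spent medium was assayed for LDH.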

The nature of assay [12]: ATG_XTT_Cytotoxicity: Cytotoxicity Assessment in the Attagene TRANS-FACTORIAL HepG2 Assay (AID 2283584; active means hit-call score of the fitted dose curve at least 0.9, where 1 is the maximum). An outline of the steps: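 Cells: human HepG2, transiently transfected with MRTU reporter constructs. Exposure 24 h. Readout: XTT, cell number. Baseline/neg ctrl DMSO; loss-of-signal scored.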
Assay [13] can be described thus: TOX21_p53_BLA_p3_viability: Viability Assessment in the Tox21 HCT-116 p53 Agonism Beta-lactamase Assay, Phase 3 (AID 2283593; active means hit-call score of the fitted dose curve at least 0.9, where 1 is the maximum;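 further: cells exposed to compound for 16 h before reading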). An outline of the steps:
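HCT116 cells, 4000/well, dosed 5 h after plating by pin transfer (217-fold dilution from DMSO stock) and incubated 16 h at 37C, 5% CO2. Viability read as ATP luminescence with CellTiter-Glo after 30 min at room temperature.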

In assay [14] the target is Cellular tumor antigen p53 (Homo sapiens) (UniProt P04637). Kind of assay: TOX21_p53_BLA_p3_ratio: Tox21 HCT-116 p53 Agonism Beta-lactamase Assay, Ratio, Phase 3 (AID 2283596; active means hit-call score of the fitted dose curve at least 0.9, where 1 is the maximum). The method, boiled down:
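HCT116 p53-bla cells (4000/well) given compound in DMSO (217-fold dilution) after 5 h, incubated 16 h at 37C. CCF4-AM substrate 2 h at room temperature; 460/530 nm emission ratio, gain fitted against DMSO.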

Assay [15] in a line: TOX21_p53_BLA_p4_viability: Viability Assessment in the Tox21 HCT-116 p53 Agonism Beta-lactamase Assay, Phase 4 (AID 2283597; active means hit-call score of the fitted dose curve at least 0.9, where 1 is the maximum;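 further: hits lower the luminescence signal meaning cytotoxicity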). An outline of the steps:
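Cells plated, 5 h pre-incubation; DMSO compounds pinned (217-fold dilution); 16 h, 37C/5% CO2; CCF4-AM 2 h RT; CellTiter-Glo 30 min RT; luminescence read.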

In assay [16] the target is Cellular tumor antigen p53 (Homo sapiens) (UniProt P04637). Kind of assay: TOX21_p53_BLA_p5_ratio: Tox21 HCT-116 p53 Agonism Beta-lactamase Assay, Ratio, Phase 5 (AID 2283599; active means hit-call score of the fitted dose curve at least 0.9, where 1 is the maximum). An outline of the steps: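 HCT-116 p53-bla cells (4000/well) plated 5 h, dosed with compound (217-fold DMSO dilution) for 16 h at 37 C; CCF4-AM substrate 2 h at room temperature. Activity is the 460/530 nm emission ratio (405 nm excitation), fitted in gain-of-signal direction versus DMSO.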

The nature of assay [17]: TOX21_p53_BLA_p5_viability: Viability Assessment in the Tox21 HCT-116 p53 Agonism Beta-lactamase Assay, Phase 5 (AID 2283600; active means hit-call score of the fitted dose curve at least 0.9, where 1 is the maximum). An outline of the steps:
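4000 cells/well; 5 h pre-incubation; DMSO compounds pin-transferred, 217-fold dilution; 16 h, 37C/5% CO2; CCF4-AM 2 h RT; CellTiter-Glo 30 min RT; luminescence.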

Assay [18] is described as follows: TOX21_p53_BLA_p2_viability: Viability Assessment in the Tox21 HCT-116 p53 Agonism Beta-lactamase Assay, Phase 2 (AID 2283591; active means hit-call score of the fitted dose curve at least 0.9, where 1 is the maximum;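 further: compound exposure lasted 16 h at 37 °C; actives lower the ATP signal meaning cytotoxicity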). An outline of the steps:
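HCT116 p53-bla cells, 4000/well, dosed after 5 h plating (217-fold dilution of DMSO stocks) and incubated 16 h at 37C. Viability taken as cellular ATP by CellTiter-Glo luminescence after 30 min RT; signal loss marks cytotoxicity.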

Assay [19] addresses Cellular tumor antigen p53 (Homo sapiens) (UniProt P04637). Kind of assay: TOX21_p53_BLA_p2_ratio: Tox21 HCT-116 p53 Agonism Beta-lactamase Assay, Ratio, Phase 2 (AID 2283592; active means hit-call score of the fitted dose curve at least 0.9, where 1 is the maximum). An outline of the steps:
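HCT116 p53-bla; 4000 cells/well; 5 h pre-incubation; cpd in DMSO, 217-fold dilution; 16 h 37C/5% CO2; CCF4-AM 2 h RT; Ex 405, Em 460/530 ratio; DMSO = baseline; positive fitting direction.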

Sequence of Cellular tumor antigen p53 (Homo sapiens) (P04637 whole entry, looked up): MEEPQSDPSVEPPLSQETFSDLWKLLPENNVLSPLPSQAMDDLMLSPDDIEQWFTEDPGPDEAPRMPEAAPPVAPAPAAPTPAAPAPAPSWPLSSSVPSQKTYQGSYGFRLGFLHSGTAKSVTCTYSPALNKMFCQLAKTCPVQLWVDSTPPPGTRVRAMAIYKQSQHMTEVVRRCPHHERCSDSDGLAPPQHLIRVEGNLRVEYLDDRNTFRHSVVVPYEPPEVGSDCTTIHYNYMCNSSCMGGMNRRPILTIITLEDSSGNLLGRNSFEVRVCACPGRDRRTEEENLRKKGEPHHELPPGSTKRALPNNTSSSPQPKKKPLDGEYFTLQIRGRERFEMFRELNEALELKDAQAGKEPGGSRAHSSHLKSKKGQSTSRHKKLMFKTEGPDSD

`COC(=O)CCC(=O)OC`: the outcome in assay [1] is “inactive”; in assay [2], “inactive”; in assay [3] it was “inactive”; in [4], “inactive”; with TIMP1, TIMP1 (gene 7076) it was “inactive”; in assay [5], “inactive”. Further, the call in assay [6], in assay [7], in assay [8], in assay [9], in [10] and in assay [11] was inactive. The result in assay [12], in [13], in assay [14], in assay [15], in assay [16] and in [17] was inactive.
Usually AC50 stands for the concentration giving half of the maximal activity seen. Turning to `CCCCC(CC)COP(=O)(OCC(CC)CCCC)OCC(CC)CCCC` (stereo not given), the outcome in [1] is “inactive”; in [2], “inactive”; in assay [3], “inactive”; in assay [4], “inactive”; with TIMP1, TIMP1 (gene 7076), “inactive”; in [5], “inactive”. Also, the call in assay [6], in assay [7], in assay [9], in [11], in [12] and in [18] was inactive. Further, the call in assay [13], in assay [14], in [15], in assay [16] and in [17] was inactive. Moreover, in [8], the AC50 was 13.3 µM (active).
As to `COC(=O)CCCC(=O)OC`, the outcome in assay [1] was “inactive”; in assay [2], “inactive”; in assay [3] it was “inactive”; in assay [4], “inactive”; with TIMP1, TIMP1 (gene 7076) it was “inactive”; in [5] it was “inactive”. Also, the call in assay [6], in assay [7], in [8], in [9], in assay [10] and in [11] was inactive. Further, the call in assay [12], in assay [18], in assay [19], in [14], in [15] and in [16] was inactive. Moreover, in [17], the outcome was inactive.
